Screen size: about 300,000 compounds; about 5,200 (1.7%) were called active. The sample holds actives, similar compounds and a random draw of the others, so the mix is not that of the screen.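 Rule for the calls: active = mean replicate activation of at least 50% with a set share of replicates each reaching 50%; inconclusive = only one of those two conditions met; inactive = mean below 50% and too few replicates reaching it.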

The nature of the assay: HSF-1 response element luciferase induction – NIH3T3-HGL cells, MG132 stress, luminescence, single point, primary screen (AID 504408).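 Note: 0% = median of the neutral control wells and 100% = twice that signal.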 Particulars: NIH3T3-HGL HSF-1 luciferase reporter, MG132, 8 h; at 9 µM; stronger effect = higher value; 100% = twice DMSO control signal. A general note: A reporter such as luciferase makes a cellular process visible.
With `Clc1ccc(Nc2ccc3ccccc3n2)cc1`, the activation was 5.69% (inactive).
Turning to `COC(=O)c1sc(NC(=O)c2csc3c2CCCC3)nc1C`, the activation is 30.2% (inactive).
With `COc1ccc(-c2csc(NC3OC(=O)c4ccccc43)n2)cc1` (centres undefined), the activation was 20.2% (inactive).
In the case of `Clc1ccc(-c2ncc3ccccn23)c(Cl)c1` it was 69.3% (active); in that of `Nc1cccnc1Sc1ccccc1`, 7.53% (inactive).
As for `COc1cc(/C=N/Nc2nc3ccccc3s2)ccc1O`, the activation was 193% (active).
For `Cc1cc(C)c(-c2csc(NC(=O)CCCc3nc4ccccc4c(=O)[nH]3)n2)c(C)c1` the value was -6.87% (inactive); for `CC1CCN(C2=NC(=O)/C(=C/c3ccc(O)cc3)S2)CC1`, 8.53% (inactive).
For `O=C(CSc1nc2[nH]ncc2c(=O)[nH]1)Nc1ccc(F)cc1` the value was -14.4% (inactive).
As for `COCCN(C(=O)COC(=O)Cc1cccc(OC)c1)c1c(N)n(Cc2ccccc2)c(=O)[nH]c1=O`, the activation is 2.54% (inactive).
As to `CCOc1cc(/C=C2\SC(N3CCCCC3)=NC2=O)ccc1O`, the activation was 34.2% (inactive).
In the case of `Cc1cc(CO)nn1-c1ccc([N+](=O)[O-])cc1`, the activation was -10.6% (inactive).
In the case of `O=C(Cc1ccc(-c2ccccc2)cc1)NC(c1ccccc1)c1ccccc1`, the activation is 0.938% (inactive).
For `CNC(=O)CSc1nnc(CCc2ccccc2)n1-c1ccccc1` the value was -1.82% (inactive).
As to `Cn1c(CCN2CCCCCC2)nc2cc(NC(=O)Nc3ccccc3)ccc21`, the activation was 276% (active).
On to `CCOc1ccc(S(=O)(=O)NCCC(=O)N2CCCCCCC2)cc1`, for which the activation is 4.97% (inactive).
In the case of `[O-][n+]1ccc(OCc2ccccc2)cc1` it was -6.48% (inactive).
For `CCCCOC(=O)c1[nH]c(C)c(C(=O)OC)c1C` the value was 52.3% (active); for `Cc1ccc(-n2ncc3c(=O)[nH]cnc32)c(C)c1`, -3.73% (inactive); for `CCOC(=O)c1c(C)nc2c(c1C)c(=O)oc1ccccc12`, 36.6% (inactive).
As to `CCOC(=O)c1c(NC(=O)CN2C(=O)NC3(CCC(C)CC3)C2=O)sc(C)c1CC` (centres undefined), the activation was 2.47% (inactive).
`Cc1ccc(-c2csc(-c3cc(C)on3)n2)cc1`: the activation was 28.5% (inactive).
Turning to `Cc1ccc(-c2c3c(=O)n(C)c(=O)n(C)c3cn2-n2cnnc2)cc1`, the activation was 89.3% (active).
With `COc1cccc(N(CC(=O)N2CCc3ccccc3C2)S(C)(=O)=O)c1`, the activation was 69.4% (active).
For the compound `CC(C)n1c(COc2ccccc2)nc2ccccc21`, the activation is 12.3% (inactive).
Take `NS(=O)(=O)c1ccc(CCNC(=O)CN2C(=O)c3ccccc3S2(=O)=O)cc1`: the activation is -4.15% (inactive).
On to `CCCCn1c(N)c(N(CC)C(=O)c2ccc(N(C)S(=O)(=O)c3ccc(C)cc3)cc2)c(=O)[nH]c1=O`, for which the activation is -9.17% (inactive).
Regarding `O=S(=O)(Nc1cccc(-c2ccc(N3CCOCC3)nn2)c1)c1ccc(Cl)c(Cl)c1`, the activation is 5.14% (inactive).
Consider `CCCCn1c(N)c(N(CCC(C)C)C(=O)c2ccc(COc3ccccc3)o2)c(=O)[nH]c1=O`, for which the activation was 7.06% (inactive).
With `COc1ccccc1NS(=O)(=O)c1ccc(C(=O)N2CCN(c3ccccc3O)CC2)cc1`, the activation was 14.5% (inactive).
In the case of `Cc1noc(C)c1COc1ccc2ccc(=O)oc2c1` it was 0.156% (inactive); in that of `Cc1ccc(NC(=S)NCc2ccccc2Cl)c(C)c1`, 5.6% (inactive); in that of `COc1cccc(N(CC(=O)Nc2cccc(N(C)S(C)(=O)=O)c2)S(C)(=O)=O)c1`, 12.3% (inactive).
As to `CC(=O)NC(Cc1c[nH]c2ccccc12)C(=O)O` (centres undefined), the activation is 56% (active).
`Cc1ccc(-c2nnn(CC(=O)N(Cc3ccco3)C(C(=O)NC(C)(C)C)c3ccncc3)n2)o1` (centres undefined): the activation is 10.4% (inactive).
Turning to `Nc1c(-c2ccccc2)nnn1Cc1ccccc1`, the activation is 17.5% (inactive).
In the case of `CCN(c1cccc(C)c1)S(=O)(=O)c1ccc(-c2coc(C)n2)cc1`, the activation was -1.05% (inactive).
Take `O=C(NCCc1ccco1)C(=O)NCCC1CCCCN1S(=O)(=O)c1ccccc1` (centres undefined): the activation is 3.12% (inactive).
For the compound `O=C(COc1cccc2c1CCNC2=O)NC1CCCCC1`, the activation is -2.8% (inactive).
In the case of `Cc1ccc(NC(=O)c2cccs2)cc1S(=O)(=O)N(C)C` it was -11.9% (inactive); in that of `S=C(NCc1ccc(Cl)cc1)NC1CCCCC1`, 18.1% (inactive).
For `CCOc1ccc(CCNC(=O)COC(=O)c2c(OC)cccc2OC)cc1OCC` the value was -2.88% (inactive).
For `O=C(Nc1ccc(Cl)cn1)c1ccc2c(c1)OCCO2` the value was 9.46% (inactive); for `Oc1c(C(c2ccccn2)N2CCOCC2)ccc2cccnc12` (centres undefined), 73.3% (active); for `O=C(Nc1cccc2ncccc12)C(Cl)(Cl)Cl`, -66% (inactive).
In the case of `COc1ccc(OC)c(S(=O)(=O)N2CCCC(C(=O)N3CCC(C(N)=O)CC3)C2)c1` (centres undefined), the activation was -0.348% (inactive).
As to `Cc1ccc(O)c(NC(=O)COc2cc(C)ccc2C)c1`, the activation is 76.7% (active).
`COc1ccc(Cc2nnc(SCC(=O)Nc3ccc(C)c(Cl)c3)[nH]c2=O)cc1`: the activation was -4.89% (inactive).
On to `O=C(c1ccncc1)N1CCN(S(=O)(=O)c2cccc([N+](=O)[O-])c2)CC1`, for which the activation is 4.99% (inactive).
In the case of `CCCCOc1ccc(CSC(=N)N)cc1[N+](=O)[O-]` it was -29.6% (inactive).
Regarding `CC(=O)N/C(=C\c1ccccc1)C(=O)OC(C)C(=O)N(C)c1ccccc1` (centres undefined), the activation was 2.37% (inactive).
In the case of `NC(=O)COC(=O)/C=C/c1ccc2ccccc2n1` it was -46.9% (inactive); in that of `O=C1CN(C(=O)COc2c(Cl)cccc2Cl)c2ccccc2N1`, -79.7% (inactive).
Take `CC(OC(=O)CNC(=O)c1ccco1)C(=O)Nc1ccc(Cl)cn1` (centres undefined): the activation is 0.765% (inactive).
For `Cc1csc(NC(=O)c2ccc(C)s2)n1` the value was -3.76% (inactive).
On to `CCC(=O)/C(=C(/O)c1ccccc1)c1nc2ccccc2[nH]1`, for which the activation is 4.66% (inactive).
On to `O=C(c1ccc(Cl)c(S(=O)(=O)N2CCCCC2)c1)N1CCCCCC1`, for which the activation is -11.6% (inactive).
In the case of `Cc1ccc(NC(=O)C(C)OC(=O)Cc2c[nH]c3ccccc23)cc1S(=O)(=O)N1CCOCC1` (centres undefined) it was 13% (inactive); in that of `CNc1nc(Nc2ccc(C)c(Cl)c2)nc(N)c1[N+](=O)[O-]`, 76.4% (active); in that of `CC(C)c1cc(C(=O)N/N=C/C(Br)=C/c2ccccc2)n[nH]1`, 40.2% (inactive).
For `CCCc1cc(=O)[nH]c2nnc(SCC(=O)Nc3nnc(SCC)s3)n12` the value was -4.43% (inactive); for `COc1ccccc1C(=O)Nc1cccc(C(=O)N2CCOCC2)c1`, 8.16% (inactive); for `CCCCOc1ccc(-c2nnc(-c3ccco3)o2)cc1`, 79.3% (active).
In the case of `Cc1ccc(OCC(=O)Nc2nnc(-c3ccco3)s2)cc1` it was 2.22% (inactive); in that of `CC1(c2ccc(Cl)cc2Cl)NC(=O)N(CC(=O)Nc2cccnc2Cl)C1=O` (centres undefined), -7.46% (inactive); in that of `O=C(CNC(=O)c1cccnc1)N/N=C/c1cccnc1`, -3.13% (inactive).
Take `O=C(CSc1nnc(-c2c[nH]c3ccccc23)n1-c1ccc(F)cc1)NCc1ccco1`: the activation was 58.5% (active).
For `CC[C@@]12C(=O)N(c3ccccc3)C(=O)N1[C@H](c1ccc(Br)cc1)[C@@H]1C(=O)N(C(C)(C)C)C(=O)[C@@H]12` the value was -15% (inactive); for `CCOc1ccc(NC(=S)N2CCC(N(C)CC3CCCO3)CC2)cc1` (centres undefined), -6.15% (inactive).
Regarding `Cc1nn(-c2ccccc2)c2sc(C(=O)N(Cc3ccco3)C(C)C(=O)NC(C)(C)C)cc12` (centres undefined), the activation was 91.4% (active).
In the case of `CCOC(=O)c1c(NC(=O)C2CC=CCC2C(=O)O)sc(C)c1CC` (centres undefined) it was -15% (inactive); in that of `CS(=O)(=O)N(CC(=O)N1CCc2ccccc2C1)c1ccc(Br)cc1`, -4.09% (inactive).
Turning to `CC(OC(=O)CNC(=O)c1cccc(F)c1)C(=O)NC1CCCCC1C` (centres undefined), the activation was -3.7% (inactive).
As for `CCCCn1c(N)c(N(CC(C)C)C(=O)c2ccc(-n3c(C)ccc3C)cc2)c(=O)[nH]c1=O`, the activation was 4.3% (inactive).
As for `COc1ccc(C2=NN(C(=O)c3cccnc3)C(c3ccccc3)C2)cc1` (centres undefined), the activation was 4.6% (inactive).
Regarding `O=c1[nH]c(/C=C/c2cccc(Br)c2)nc2ccccc12`, the activation is 58.9% (active).
In the case of `CCOC(=O)C/C(C)=N\Nc1ccc([N+](=O)[O-])cc1[N+](=O)[O-]` it was 1.63% (inactive).
In the case of `CC(OC(=O)CCCc1c[nH]c2ccccc12)C(=O)Nc1ccc(S(N)(=O)=O)cc1` (centres undefined) it was 8.99% (inactive).
In the case of `O=C(NC1CCCCCC1)c1cccnc1Sc1ccc(Cl)cc1`, the activation was -8.73% (inactive).
For the compound `CCOC(=O)C(C)n1cnc2sc(C)c(C)c2c1=O` (centres undefined), the activation is 6.07% (inactive).
In the case of `Cc1ccc2nc(-c3ccc(SCC(=O)Nc4cc(C)on4)nc3)[nH]c2c1` it was 55.5% (active); in that of `Cc1ccc(C(=O)NNC(=O)c2ccncc2)cc1S(=O)(=O)N1CCCCC1`, -9.07% (inactive).
For `CCCc1cc(-c2nc(-c3ccc(C)cc3)cs2)ccn1` the value was 7.82% (inactive); for `Oc1ccccc1C1=NN(c2ccccc2)C(c2ccccc2)C1` (centres undefined), 0.471% (inactive).
For `COc1cc2ccccc2cc1C(=O)N1CCOCC1` the value was -5.8% (inactive); for `O=C1N=C(N2CCCC2)S/C1=C\c1cccc(Br)c1`, 103% (active).
As for `Cc1onc(NC(=O)c2ccc([N+](=O)[O-])o2)c1Br`, the activation is 52.4% (active).
In the case of `CS(=O)(=O)N(Cc1ccc(Cl)cc1)c1ccc(C(=O)NCCSCc2ccco2)cc1`, the activation was 71.5% (active).
On to `CCOc1ccc2ccccc2c1/C=N/NC(=O)c1c(C)cc(C)[nH]c1=O`, for which the activation is 23.9% (inactive).
Turning to `CC1CCCCC1NC(=O)/C(C#N)=C/C=C/c1ccccc1[N+](=O)[O-]` (centres undefined), the activation was 53.4% (active).
Turning to `O=C(Cc1cc(=O)[nH][nH]1)N/N=C/c1ccccc1[N+](=O)[O-]`, the activation was -2.04% (inactive).
In the case of `CCOc1cc(/C=C/c2nc3ccccc3c(=O)[nH]2)cc(Br)c1OC` it was 14.8% (inactive); in that of `CCN(CC(=O)Nc1cccc(S(=O)(=O)N2CCCCC2)c1)Cc1ccccc1`, 0.93% (inactive).
`COc1ccc(/C=N/NC(=O)c2cccc(C(F)(F)F)c2)cc1`: the activation was 0.104% (inactive).

These data come from PubChem BioAssay AID504408 (Broad Institute, 2011).
